Activity calls are given as the source filed them. Rule for the calls: active = hit-call score of the fitted dose curve at least 0.9, where 1 is the maximum; inactive = score below 0.9.
How the values were obtained:
[1] = ATG_GLI_CIS: Attagene CIS-FACTORIAL HepG2 Assay for human Zinc Finger Protein GLI1 (AID 2282945); settings: HepG2, Attagene cis-factorial reporter mRNA, GLI element; actives raise or lower the signal
Procedure, shortened: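 Bidirectional curve fits relative to DMSO, using reporter mRNA levels from RT-PCR plus capillary electrophoresis. Cells were HepG2 transiently carrying cis-regulated reporter constructs, harvested 24 h after dosing.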

[2] = ATG_ISRE_CIS: Attagene CIS-FACTORIAL HepG2 Assay for human Interferon Regulatory Factor 1 (IRF1) binding to an Interferon-Stimulated Response Element (ISRE) (AID 2282948); settings: HepG2 ISRE cis-reporter (Attagene), mRNA transcription readout; actives raise or lower the signal
Procedure, shortened: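 Signal reflects induction or loss of ISRE-linked reporter mRNA in transiently transfected HepG2 cells after a 24 h treatment, detected by fluorescent RT-PCR fragments on capillary electrophoresis and normalised to DMSO.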

[3] = ATG_M_32_CIS: Attagene CIS-FACTORIAL HepG2 Assay for M32 Transcription Factor (Internal Marker) (AID 2282949); settings: HepG2 Attagene cis-factorial M32 reporter, mRNA; actives raise or lower the signal;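 note: background control marker of the multiplexed CIS panel rather than a real target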
Procedure, shortened: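 HepG2 human liver cells transiently transfected with cis-promoter-driven multiple reporter transcription units, dosed 24 h. Reporter mRNA quantified by RT-PCR, FAM-labelled primer extension, HpaI digest and capillary electrophoresis; bidirectional fit versus DMSO baseline.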

[4] = ATG_M_06_CIS: Attagene CIS-FACTORIAL HepG2 Assay for M06 Transcription Factor (Internal Marker) (AID 2282950); settings: HepG2 Attagene CIS-FACTORIAL M06 internal marker reporter; actives raise or lower the signal
Procedure, shortened: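 Internal background marker within multiplexed cis-reporter HepG2 system. Cells transiently transfected, dosed 24 h; reporter mRNA measured by RT-PCR, HpaI digestion and capillary electrophoresis. Bidirectional fit relative to DMSO.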

[5] = target: Hypoxia-inducible factor 1-alpha (Homo sapiens) (UniProt Q16665); experiment: ATG_HIF1a_CIS: Attagene CIS-FACTORIAL HepG2 Assay for human Hypoxia Inducible Factor 1 (HIF1A) (AID 2282951); settings: HepG2 Attagene cis-factorial HIF1a reporter transcription; actives raise or lower the signal
Chain of Hypoxia-inducible factor 1-alpha (Homo sapiens) (Q16665 whole entry, looked up): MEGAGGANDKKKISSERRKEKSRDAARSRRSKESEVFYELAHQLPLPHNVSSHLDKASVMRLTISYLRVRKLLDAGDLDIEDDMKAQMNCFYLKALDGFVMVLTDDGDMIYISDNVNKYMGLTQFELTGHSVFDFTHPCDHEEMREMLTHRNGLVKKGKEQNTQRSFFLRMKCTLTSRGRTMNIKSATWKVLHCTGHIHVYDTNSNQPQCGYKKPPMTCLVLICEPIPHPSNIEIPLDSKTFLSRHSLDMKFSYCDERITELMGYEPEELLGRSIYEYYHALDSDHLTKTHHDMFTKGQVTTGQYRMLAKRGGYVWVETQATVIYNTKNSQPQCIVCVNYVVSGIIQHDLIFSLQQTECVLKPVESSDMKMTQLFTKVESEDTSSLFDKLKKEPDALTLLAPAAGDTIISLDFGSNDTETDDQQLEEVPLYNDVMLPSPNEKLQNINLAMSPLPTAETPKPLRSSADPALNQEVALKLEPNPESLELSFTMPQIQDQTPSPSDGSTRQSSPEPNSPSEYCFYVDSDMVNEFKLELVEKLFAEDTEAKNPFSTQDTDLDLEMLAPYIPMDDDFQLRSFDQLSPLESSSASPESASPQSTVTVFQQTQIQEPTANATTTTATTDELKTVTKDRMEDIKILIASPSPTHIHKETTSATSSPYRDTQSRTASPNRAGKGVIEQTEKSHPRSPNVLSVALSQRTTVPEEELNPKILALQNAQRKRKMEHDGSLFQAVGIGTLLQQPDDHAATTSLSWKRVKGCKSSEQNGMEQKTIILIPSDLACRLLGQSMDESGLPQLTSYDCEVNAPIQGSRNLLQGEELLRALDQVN
Procedure, shortened: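 After 24 h chemical exposure of reporter-transfected HepG2 cells, reporter cDNA was PCR-amplified, labelled by 6-FAM primer extension (2 min 95 C, 20 s 68 C, 10 min 72 C), HpaI-cut (2 h, 37 C) and analysed by CE.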

[6] = target: Hepatocyte nuclear factor 6 (Homo sapiens) (UniProt Q9UBC0); experiment: ATG_HNF6_CIS: Attagene CIS-FACTORIAL HepG2 Assay for human Hepatocyte Nuclear Factor 6 (HNF6) (AID 2282952); settings: HepG2 Attagene cis-factorial HNF6 reporter transcription; actives raise or lower the signal
Chain of Hepatocyte nuclear factor 6 (Homo sapiens) (Q9UBC0 whole entry, looked up): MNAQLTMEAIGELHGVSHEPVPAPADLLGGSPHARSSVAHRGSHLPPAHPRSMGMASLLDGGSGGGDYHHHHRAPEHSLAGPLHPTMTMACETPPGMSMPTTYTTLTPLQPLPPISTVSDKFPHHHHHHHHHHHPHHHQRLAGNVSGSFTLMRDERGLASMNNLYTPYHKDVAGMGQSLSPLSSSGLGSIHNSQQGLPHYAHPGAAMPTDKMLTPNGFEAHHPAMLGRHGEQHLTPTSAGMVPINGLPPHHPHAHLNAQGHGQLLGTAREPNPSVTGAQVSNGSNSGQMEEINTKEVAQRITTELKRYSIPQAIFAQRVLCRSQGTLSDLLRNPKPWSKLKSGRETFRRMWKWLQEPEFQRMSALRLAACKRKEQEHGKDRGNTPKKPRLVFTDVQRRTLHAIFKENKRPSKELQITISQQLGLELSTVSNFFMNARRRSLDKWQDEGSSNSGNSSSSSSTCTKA
Procedure, shortened: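 Activity values derive from bidirectional fitting against DMSO of reporter mRNA levels, measured by capillary electrophoresis of labelled RT-PCR products from HepG2 cells exposed 24 h.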

[7] = target: Heat shock factor protein 1 (Homo sapiens) (UniProt Q00613); experiment: ATG_HSE_CIS: Attagene CIS-FACTORIAL HepG2 Assay for human Heat Shock Transcription Factor 1 (HSE) (AID 2282953); settings: HepG2 HSE cis-reporter, Attagene RNA transcription; actives raise or lower the signal
Chain of Heat shock factor protein 1 (Homo sapiens) (Q00613 whole entry, looked up): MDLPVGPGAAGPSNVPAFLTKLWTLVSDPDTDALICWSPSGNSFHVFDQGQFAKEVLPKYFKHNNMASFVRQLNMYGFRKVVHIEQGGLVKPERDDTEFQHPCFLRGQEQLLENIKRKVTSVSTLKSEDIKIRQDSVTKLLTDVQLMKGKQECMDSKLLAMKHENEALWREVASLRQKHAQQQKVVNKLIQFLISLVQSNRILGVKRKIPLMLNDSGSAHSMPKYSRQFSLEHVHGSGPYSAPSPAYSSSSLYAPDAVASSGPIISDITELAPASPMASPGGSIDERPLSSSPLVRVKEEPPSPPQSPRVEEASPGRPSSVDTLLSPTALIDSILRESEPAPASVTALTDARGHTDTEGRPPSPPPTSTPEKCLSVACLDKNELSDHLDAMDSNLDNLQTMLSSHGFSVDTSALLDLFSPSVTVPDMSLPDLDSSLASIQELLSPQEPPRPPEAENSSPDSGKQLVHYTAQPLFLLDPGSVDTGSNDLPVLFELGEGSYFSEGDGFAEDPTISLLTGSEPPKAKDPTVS
Procedure, shortened: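 HepG2 cells transfected with cis-promoter reporter units sensing endogenous transcription factor activity; reporter mRNA quantified 24 h post-dose by RT-PCR and capillary electrophoresis of 6-FAM-labelled products. Bidirectional fitting against DMSO.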

[8] = ATG_MRE_CIS: Attagene CIS-FACTORIAL HepG2 Assay for human Metal Responsive Element (MRE) (AID 2282954); settings: HepG2 MRE cis-reporter transcription, Attagene multiplex; actives raise or lower the signal
Procedure, shortened: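 Endogenous MRE-dependent transcription read as reporter mRNA in transiently transfected human HepG2 cells at 24 h. RNA reverse-transcribed, PCR-amplified, labelled and resolved by capillary electrophoresis; gain or loss relative to DMSO.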

[9] = target: Paired box protein Pax-6 (Homo sapiens) (UniProt P26367); experiment: ATG_Pax6_CIS: Attagene CIS-FACTORIAL HepG2 Assay for human Paired Box 6 (PAX6) (AID 2282956); settings: HepG2 CIS-FACTORIAL PAX6 reporter transcription, RNA readout; actives raise or lower the signal
Chain of Paired box protein Pax-6 (Homo sapiens) (P26367 whole entry, looked up): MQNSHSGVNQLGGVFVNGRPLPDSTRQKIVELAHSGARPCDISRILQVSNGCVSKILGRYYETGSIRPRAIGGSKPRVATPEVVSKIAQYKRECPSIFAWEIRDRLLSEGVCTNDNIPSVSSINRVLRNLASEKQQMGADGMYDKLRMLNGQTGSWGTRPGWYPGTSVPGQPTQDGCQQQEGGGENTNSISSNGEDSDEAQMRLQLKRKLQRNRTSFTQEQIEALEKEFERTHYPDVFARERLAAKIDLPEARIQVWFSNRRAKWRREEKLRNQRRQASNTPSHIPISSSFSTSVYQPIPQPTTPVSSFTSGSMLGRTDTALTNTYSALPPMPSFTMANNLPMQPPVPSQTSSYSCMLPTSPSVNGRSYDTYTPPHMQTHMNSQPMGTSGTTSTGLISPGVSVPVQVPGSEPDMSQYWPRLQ
Procedure, shortened: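 Values derive from bidirectional curve fitting of reporter mRNA signal relative to DMSO. HepG2 cells bearing transfected cis-regulated MRTUs were exposed for 24 h; transcripts were read by RT-PCR and capillary electrophoresis.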

[10] = ATG_PXRE_CIS: Attagene CIS-FACTORIAL HepG2 Assay for human Pregnane X Receptor Element (PXRE) (AID 2282957); settings: HepG2 Attagene CIS-FACTORIAL PXRE reporter, mRNA; actives raise or lower the signal
Procedure, shortened: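 Fluorescent capillary electrophoresis of amplified reporter cDNA gave the signal, collected 24 h after dosing HepG2 cells that held transfected cis-element reporter constructs.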

[11] = ATG_PPRE_CIS: Attagene CIS-FACTORIAL HepG2 Assay for human Peroxisome Proliferator-activated Response Element (PPRE) (AID 2282958); settings: HepG2 PPRE cis-element reporter, Attagene transcription factor profiling; actives raise or lower the signal
Procedure, shortened: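 PPRE activity in HepG2: transient cis-reporter transfection, 24 h compound incubation, reporter mRNA by RT-PCR and CE fluorescence; gain/loss fitted against DMSO.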

[12] = ATG_RORE_CIS: Attagene CIS-FACTORIAL HepG2 Assay for human RAR-related Orphan Receptor Element (RORE) (AID 2282959); settings: HepG2 Attagene cis-factorial RORE reporter, mRNA; actives raise or lower the signal
Procedure, shortened: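 A 24-hour exposure of transfected HepG2 hepatoma cells precedes RNA isolation and reporter RT-PCR. Labeled products are digested with HpaI and resolved by capillary electrophoresis, with gain or loss of signal scored relative to DMSO.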

[13] = ATG_Sox_CIS: Attagene CIS-FACTORIAL HepG2 Assay for human SRY-box transcription factor (SOX) (AID 2282960); settings: HepG2 Attagene cis-factorial SOX reporter, mRNA; actives raise or lower the signal
Procedure, shortened: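 HepG2, cis reporter units, 24 h exposure. Reporter mRNA: RT-PCR → FAM labelling → HpaI → CE fluorescence. Bidirectional fit vs DMSO.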

[14] = target: Transcription factor Sp1 (Homo sapiens) (UniProt P08047); experiment: ATG_Sp1_CIS: Attagene CIS-FACTORIAL HepG2 Assay for human Specificity Protein 1 (Sp1) (AID 2282961); settings: HepG2 Sp1 cis-reporter transcription, actives raise or lower the signal
Chain of Transcription factor Sp1 (Homo sapiens) (P08047 whole entry, looked up, the tested form may be a part): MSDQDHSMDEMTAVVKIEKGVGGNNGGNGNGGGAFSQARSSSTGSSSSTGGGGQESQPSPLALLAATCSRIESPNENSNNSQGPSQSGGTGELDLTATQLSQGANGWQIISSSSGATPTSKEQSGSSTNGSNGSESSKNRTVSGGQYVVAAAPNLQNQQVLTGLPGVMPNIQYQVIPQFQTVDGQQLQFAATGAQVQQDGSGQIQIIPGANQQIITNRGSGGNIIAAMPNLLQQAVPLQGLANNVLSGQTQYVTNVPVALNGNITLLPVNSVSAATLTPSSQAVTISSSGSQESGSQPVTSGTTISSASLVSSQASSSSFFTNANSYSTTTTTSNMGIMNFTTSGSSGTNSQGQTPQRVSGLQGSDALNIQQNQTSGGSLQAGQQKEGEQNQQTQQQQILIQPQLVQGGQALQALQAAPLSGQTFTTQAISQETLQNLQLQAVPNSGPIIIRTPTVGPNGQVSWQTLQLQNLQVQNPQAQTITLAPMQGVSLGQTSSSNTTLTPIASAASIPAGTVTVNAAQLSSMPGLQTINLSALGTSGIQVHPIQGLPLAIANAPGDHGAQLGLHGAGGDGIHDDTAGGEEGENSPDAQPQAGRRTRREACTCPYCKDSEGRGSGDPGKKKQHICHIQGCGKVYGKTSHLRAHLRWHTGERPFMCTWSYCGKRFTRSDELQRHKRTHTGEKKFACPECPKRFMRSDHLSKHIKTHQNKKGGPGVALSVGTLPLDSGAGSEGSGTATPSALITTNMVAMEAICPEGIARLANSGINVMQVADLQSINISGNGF
Procedure, shortened: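 Liver-derived HepG2 cells, cis-element reporter library, 24 h treatment; RNA isolated, cDNA amplified with reporter-specific primers, FAM-labeled fragments sized on capillary analyzer. DMSO baseline, bidirectional curve fit.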

[15] = ATG_SREBP_CIS: Attagene CIS-FACTORIAL HepG2 Assay for human Sterol Regulatory Element Binding (SREBP) (AID 2282962); settings: HepG2 Attagene cis-factorial SREBP reporter, mRNA; actives raise or lower the signal
Procedure, shortened: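 Values derive from bidirectional curve fitting with DMSO as baseline. The underlying measurement is reporter mRNA from cis-element-regulated units in transiently transfected HepG2, quantified by RT-PCR and capillary electrophoresis after 24 h exposure.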

[16] = target: Signal transducer and activator of transcription 3 (Homo sapiens) (UniProt P40763); experiment: ATG_STAT3_CIS: Attagene CIS-FACTORIAL HepG2 Assay for human Signal Transducer and Activator of Transcription 3 (STAT3) (AID 2282963); settings: HepG2, Attagene cis-factorial STAT3 reporter transcription; actives raise or lower the signal
Chain of Signal transducer and activator of transcription 3 (Homo sapiens) (P40763 whole entry, looked up): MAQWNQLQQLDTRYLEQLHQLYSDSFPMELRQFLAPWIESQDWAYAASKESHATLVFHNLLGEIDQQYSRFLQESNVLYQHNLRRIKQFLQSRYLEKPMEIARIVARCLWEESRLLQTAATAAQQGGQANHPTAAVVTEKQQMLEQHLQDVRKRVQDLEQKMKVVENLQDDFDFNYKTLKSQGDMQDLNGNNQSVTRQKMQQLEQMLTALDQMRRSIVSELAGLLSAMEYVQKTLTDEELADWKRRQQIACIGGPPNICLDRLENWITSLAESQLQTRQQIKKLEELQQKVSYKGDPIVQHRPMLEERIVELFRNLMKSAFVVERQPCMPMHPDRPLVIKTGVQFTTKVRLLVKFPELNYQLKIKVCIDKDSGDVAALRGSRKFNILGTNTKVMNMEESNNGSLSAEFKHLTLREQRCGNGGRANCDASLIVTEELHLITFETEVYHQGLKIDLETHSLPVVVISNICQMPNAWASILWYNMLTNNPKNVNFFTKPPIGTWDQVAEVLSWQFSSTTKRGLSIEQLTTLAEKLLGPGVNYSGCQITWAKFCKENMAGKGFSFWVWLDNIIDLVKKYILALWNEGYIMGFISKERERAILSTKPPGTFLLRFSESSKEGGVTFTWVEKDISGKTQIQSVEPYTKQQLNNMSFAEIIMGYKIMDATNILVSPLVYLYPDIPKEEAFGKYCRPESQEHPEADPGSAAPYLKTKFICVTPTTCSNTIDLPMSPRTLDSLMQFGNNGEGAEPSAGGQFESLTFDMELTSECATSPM
Procedure, shortened: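 Readout is reporter transcript quantified by RT-PCR and capillary electrophoresis, with 6-FAM primer extension and HpaI digestion. Total RNA is taken 24 h after dosing transiently transfected HepG2 carrying cis-regulated reporter units. Bidirectional fit against DMSO.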

[17] = ATG_TA_CIS: Attagene CIS-FACTORIAL HepG2 Assay for human TA Basal Promoter (AID 2282964); settings: HepG2 Attagene CIS-factorial TA basal promoter reporter; actives raise or lower the signal
Procedure, shortened: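 HepG2 cells transiently transfected with multiple reporter units under cis promoter elements, reporting endogenous transcription factor activity; this endpoint tracks the TA basal promoter as background control. Reporter mRNA after 24 h dosing measured by RT-PCR/capillary electrophoresis; bidirectional fits versus DMSO.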

[18] = ATG_GRE_CIS: Attagene CIS-FACTORIAL HepG2 Assay for human Glucocorticoid Response Elements (GRE) (AID 2282947); settings: HepG2 GRE cis-reporter, Attagene multiplex mRNA; actives raise or lower the signal
Procedure, shortened: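 Reporter transcripts read by RT-PCR with capillary electrophoresis fluorescence after a 24 h chemical exposure of HepG2 cells transiently transfected with multiple cis-element reporter units. Gain or loss fitted against DMSO.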

[19] = ATG_PBREM_CIS: Attagene CIS-FACTORIAL HepG2 Assay for human Phenobarbital-responsive Enhancer Module (PBREM) (AID 2282955); settings: HepG2 PBREM cis-reporter, Attagene multiplexed transcription; actives raise or lower the signal
Procedure, shortened: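 Measures endogenous factor action on a phenobarbital-responsive enhancer module. HepG2 transiently carrying cis reporters, 24 h treatment, mRNA read-out by RT-PCR plus capillary electrophoresis.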

Measured: AC50

O=[N+]([O-])C(CO)(CO)CO
active: [10] 48.1 µM
inactive: [1] | [2] | [3] | [4] | [5] | [6] | [7] | [8] | [9] | [11] | [12] | [13] | [14] | [15] | [16] | [17]

Clc1cc(Cl)c(Cl)cc1Cl
inactive: [1] | [18] | [2] | [3] | [4] | [5] | [6] | [7] | [8] | [9] | [10] | [11] | [12] | [14] | [15] | [16] | [17]

CN1CCCC1=O
inactive: [1] | [2] | [3] | [4] | [5] | [6] | [7] | [8] | [9] | [10] | [12] | [13] | [14] | [15] | [16] | [17]

Cc1cccc(C)c1O
inactive: [1] | [2] | [3] | [4] | [5] | [6] | [7] | [8] | [19] | [9] | [10] | [11] | [12] | [14] | [15] | [16] | [17]

NCC1(Cc2noc(=O)[nH]2)CCCCC1
inactive: [1] | [2] | [3] | [4] | [5] | [6] | [7] | [8] | [19] | [9] | [10] | [11] | [12] | [13] | [14] | [15] | [16] | [17]

CCCCCCCC=O
inactive: [1] | [2] | [3] | [4] | [5] | [6] | [7] | [8] | [9] | [10] | [12] | [14] | [15] | [17]
active: [16] 37.7 µM

NCCO
inactive: [1] | [18] | [2] | [3] | [4] | [5] | [6] | [7] | [8] | [9] | [10] | [12] | [14] | [15] | [16] | [17]

O=c1c(O)c(-c2ccc(O)c(O)c2)oc2cc(O)cc(O)c12
inactive: [1] | [2] | [3] | [4] | [6] | [8] | [19] | [9] | [12] | [14] | [15] | [16] | [17]
active: [10] 76.2 µM
